Assay [1] deals with Falciformispora senegalensis CBS197.79. Briefly: growth relative to untreated control; higher = less inhibition, active = 20 or less. The essentials: (§1)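 In 96-well plates, suspended hyphal fragments of M. mycetomatis MM55 or F. senegalensis CBS197.79 were exposed to compound at 100 or 25 µM for 7 days at 37 °C. The suspension medium was colourless RPMI 1640 with L-glutamine and MOPS, adjusted to 68–72% transmission at 660 nm. Viability was measured with MTS (2 h, 490 nm) or resazurin (600 nm). Growth means metabolic activity compared with the untreated growth control after blank correction of both with medium plus dye.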

Assay [2] deals with Madurella mycetomatis MM55. The assay is described as above. The procedure, abridged:
as §1

Unmarked numbers belong to inactive results.

For the compound `O=C(c1ccc(Nc2nccc(-c3cc(Cl)cc(C(F)(F)F)c3)n2)cc1)N1CC2(COC2)C1`, the growth in assay [1] (25 µM) is 96%; in assay [1] (100 µM), 96.8%; in assay [2] (25 µM) it was 62.9%; in assay [2] (100 µM), 50.6%.
As to `O=C(NC1(CO)CCOCC1)c1cc2ccc(C(F)(F)F)cc2[nH]1`, the growth was 89.7% in assay [1] (25 µM), 82.1% in assay [1] (100 µM), 83.9% in assay [2] (25 µM) and 72.9% in assay [2] (100 µM).
With `CCOC(=O)c1c(CSc2ccccc2)n(C)c2cc(Br)c(O)c(CN(C)C)c12`, the growth in assay [1] (25 µM) is 103%; in assay [1] (100 µM) it was 97.8%; in assay [2] (25 µM), 98.5%; in assay [2] (100 µM) it was 75.4%.
As for `CN(C)CCNC(=O)c1csc(Nc2ccc(Cl)c(Cl)c2)n1`, the growth in assay [1] (25 µM) was 92.7%; in assay [1] (100 µM), 83.6%; in assay [2] (25 µM), 47.4%; in assay [2] (100 µM) it was 62.3%.
In the case of `CCOC(=O)C1=C(CC)NC2=C(C(=O)CC(C)(C)C2)C1c1ccc(Br)cc1` (configuration not stated), the growth in assay [1] (25 µM) was 82.3%; in assay [1] (100 µM), 87%; in assay [2] (25 µM), 106%; in assay [2] (100 µM), 73.2%.
On to `Cn1nc(-c2cccc(C#N)c2)c2cc(-c3n[nH]c(C4CCCN4)n3)ccc21` (configuration not stated), for which the growth in assay [1] (25 µM) is 98.7%; in assay [1] (100 µM) it was 94.2%; in assay [2] (25 µM) it was 92.7%; in assay [2] (100 µM), 74.9%.
The like results for `CC(C)Nc1ncc2nc(Nc3cc(Cl)cc(C(F)(F)F)c3)n(C3CCNCC3)c2n1` were, in that order, 90.2%, 69.2%, 118% and 4.67% (active).
`CC(C)OC(=O)[C@H](C)N[P@](=O)(OC[C@H]1O[C@@H](n2ccc(=O)[nH]c2=O)[C@](C)(F)[C@@H]1O)Oc1ccccc1`: the growth in assay [1] (25 µM) is 112%; in assay [1] (100 µM) it was 108%; in assay [2] (25 µM) it was 94.5%; in assay [2] (100 µM), 85.7%.
For the compound `OCCN1CCc2nc(NCc3ccc(F)cc3F)nc(NC34CC(C3)C4)c2CC1`, the growth in assay [1] (25 µM) was 69.4%; in assay [1] (100 µM), 19.8% (active); in assay [2] (25 µM) it was 32.2%; in assay [2] (100 µM) it was 5.18% (active).
`c1ccc(Nc2cc(Nc3cc(-c4ccccc4)[nH]n3)nc3ccnn23)cc1`: the growth in assay [1] (25 µM) is 67.4%; in assay [1] (100 µM), 59.7%; in assay [2] (25 µM), 8.39% (active); in assay [2] (100 µM), 10.5% (active).
As for `COc1ccc(-n2nc(C(N)=O)c3c2C(=O)N(c2ccc(N4CCCCC4=O)cc2)CC3)cc1`, the growth in assay [1] (25 µM) was 104%; in assay [1] (100 µM), 91.6%; in assay [2] (25 µM), 111%; in assay [2] (100 µM), 84.1%.
The like results for `Cc1nc2ccccc2n1Cc1ccc(Cl)cc1` were, in that order, 106%, 76.5%, 76.5% and 5.04% (active).
`COc1ccc(CCN(C)CCCC(C#N)(c2ccc(OC)c(OC)c2)C(C)C)cc1OC` (configuration not stated): the growth is 110% in assay [1] (25 µM), 98.5% in assay [1] (100 µM), 76.9% in assay [2] (25 µM) and 98.8% in assay [2] (100 µM).
As to `O=C(O)c1ccc2c(c1)nc(Nc1cccc(Cl)c1)c1ccncc12`, the growth is 97.2% in assay [1] (25 µM), 97.3% in assay [1] (100 µM), 125% in assay [2] (25 µM) and 78.1% in assay [2] (100 µM).
For `CN(C)C(=O)COC(=O)Cc1ccc(OC(=O)c2ccc(NC(=N)N)cc2)cc1`, in that order: 112%, 108%, 77.6% and 93.2%.
For `O=C(c1ccc(Nc2nccc(-c3ccc(C(F)(F)F)c(Cl)c3)n2)cc1)N1CC(O)C1`, in that order: 97.7%, 106%, 103% and 131%.
For `CN(C)C(=N)N=C(N)N`, the growth was 104% in assay [1] (25 µM), 105% in assay [1] (100 µM), 87% in assay [2] (25 µM) and 87.2% in assay [2] (100 µM).
Take `COc1c(C)c2c(c(O)c1C/C=C(\C)CCC(=O)O)C(=O)OC2`: the growth was 102% in assay [1] (25 µM), 107% in assay [1] (100 µM), 88% in assay [2] (25 µM) and 94.6% in assay [2] (100 µM).
`O=C(NCCCNc1nc(Nc2ccc(N3CCOCC3)cc2)ncc1C1CC1)C1CCC1`: the growth is 93.4% in assay [1] (25 µM), 95% in assay [1] (100 µM), 101% in assay [2] (25 µM) and 72.1% in assay [2] (100 µM).
In the case of `Cc1cccc(-c2noc(-c3ccccc3)n2)c1`, the growth in assay [1] (25 µM) was 86.3%; in assay [1] (100 µM) it was 99.4%; in assay [2] (25 µM), 90.6%; in assay [2] (100 µM) it was 68.5%.
Regarding `Cc1ccc(-c2ccc(C3(CN)CCOCC3)cc2)cn1`, the growth in assay [1] (25 µM) is 59%; in assay [1] (100 µM) it was 25.4%; in assay [2] (25 µM) it was 41.4%; in assay [2] (100 µM) it was 6.97% (active).
For the compound `FC(F)(F)c1cc(Cl)cc(Nc2nc3cnc(NC4CCOCC4)nc3n2C2CCNCC2)c1`, the growth in assay [1] (25 µM) was 93.9%; in assay [1] (100 µM), 79.8%; in assay [2] (25 µM), 111%; in assay [2] (100 µM) it was 5.14% (active).
For `CCN1CCN(C2CCN(C(=O)COc3ccc(-c4ccccc4F)cc3)CC2)CC1`, in that order: 99.8%, 6% (active), 105% and 41.1%.
